# Experimental data from the supplement of paper PMC10498489.
# About 330 (14%) of roughly 2,300 compounds showed activity. Only a sample is shown. Unmarked numbers belong to inactive results.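 How the source made its calls: active = median modified Z-score above 1.96; inactive = 1.96 or below.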
# System: HepG2 Srxn1-GFP reporter cells (+30 nM CDDO-Me)
# Assay: Srxn1-GFP intensity median modified Z-score relative to plate median; higher = stronger NRF2 / oxidative stress reporter activation, active = hit call of the paper
# Settings: 10 µM; exposure time: 24h
# In short: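 The modified Z-score of GFP intensity was computed per plate, and the median over replicates is reported. HepG2 Srxn1-GFP BAC reporter cells in three replicate plates were treated for 24 h with compound at 10 μM plus an NRF2 activator at 30 nM (≤0.1% DMSO). Per-cell cytoplasmic GFP came from confocal images, excluding those with under 100 cells, and scaling used 1.4826 × median absolute deviation.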
row,Structure (SMILES),Srxn1-GFP intensity median modified Z-score
1,COc1cc2c(cc1OC)[C@@]13CCN4CC5=CCOC6CC(=O)N2C1[C@H]6[C@H]5C[C@H]43 (stereo partly drawn) [euspeclibcmpd1053],1.74
2,C=CCN1CCC23c4c5ccc(O)c4OC2C(=O)CC[C@@]3(O)[C@H]1C5 (stereo partly drawn) [euspeclibcmpd455],-0.148
3,C[C@@H]([C@H](O)c1ccccc1)N(C)C [euspeclibcmpd1255],0.2
4,CC(Cc1ccc(O)cc1)NCC(O)c1cc(O)cc(O)c1 (stereo not drawn) [euspeclibcmpd366],0.124
5,CC(CCc1ccccc1)NC(C)C(O)c1ccc(O)cc1 (stereo not drawn) [euspeclibcmpd217],6.08 (active)
6,CC1(C)C(C=C(Cl)Cl)C1C(=O)OC(C#N)c1cccc(Oc2ccccc2)c1 (stereo not drawn) [euspeclibcmpd1141],-0.358
7,O=C(COc1ccc(Br)cc1Cl)N1CCN(Cc2ccc3c(c2)OCO3)CC1,0.363
8,C=CCc1ccc2c(c1)OCO2 [euspeclibcmpd1477],-0.318
9,O=C(COc1ccc2ccccc2c1)N1CCN(Cc2ccc3c(c2)OCO3)CC1,4.61 (active)
10,CCOP(=S)(OCC)Oc1nc(Cl)c(Cl)cc1Cl [euspeclibcmpd1024],0.883
11,COc1cccc2c1cc([N+](=O)[O-])c1c(C(=O)O)cc3c(c12)OCO3 [euspeclibcmpd2326],0.769
12,COC(C)CC(=O)Nc1ccc([N+](=O)[O-])c(C(F)(F)F)c1 (stereo not drawn),1.79
13,N=c1ccc(C(N)=O)c[nH]1 [euspeclibcmpd1777],0.117
14,CN1C2CC[C@@H]1C[C@@H](OC(=O)C(CO)c1ccccc1)C2 (stereo partly drawn) [euspeclibcmpd2101],0.179
15,Cc1cc2c(C(C)C)c(O)c(O)c(C=O)c2c(O)c1-c1c(C)cc2c(C(C)C)c(O)c(O)c(C=O)c2c1O [euspeclibcmpd2093],3.73 (active)
16,Cc1cc2c(C(C)C)c(O)c(O)c(C=O)c2c(O)c1-c1c(C)cc2c(C(C)C)c(O)c(O)c(C=O)c2c1O [euspeclibcmpd1471],3.88 (active)
17,CN1C2CCC1CC(OC(=O)C(CO)c1ccccc1)C2 (stereo not drawn) [euspeclibcmpd2059],-0.875
18,CC[C@@]1(O)C(=O)OCc2c1cc1n(c2=O)Cc2cc3ccccc3nc2-1 [euspeclibcmpd1447],-0.602
19,COP(=O)(OC)C(O)C(Cl)(Cl)Cl (stereo not drawn) [euspeclibcmpd866],3.07 (active)

row,Structure (SMILES),Srxn1-GFP intensity median modified Z-score
1,CCC(COC(=O)c1cc(OC)c(OC)c(OC)c1)(c1ccccc1)N(C)C (stereo not drawn) [euspeclibcmpd1183],-0.264
2,Oc1ccc2c3c1OC1[C@@H](O)CC[C@@]4(O)[C@@H](C2)N(CC2CCC2)CC[C@]314 (stereo partly drawn) [euspeclibcmpd978],0.208
3,COC(=O)C(c1ccccc1)C1CCCCN1 (stereo not drawn) [euspeclibcmpd885],-0.181
4,CN(C)C(=O)Oc1cccc([N+](C)(C)C)c1 [euspeclibcmpd207],0.0711
5,CC(C)c1cc2c(c(O)c1O)[C@@]1(C(=O)O)CCCC(C)(C)C1CC2 (stereo partly drawn) [euspeclibcmpd2302],5.33 (active)
6,c1ccc2c(c1)Nc1ccccc1S2 [euspeclibcmpd928],0.0728
7,NCCc1c[nH]c2ccccc12 [euspeclibcmpd1506],-0.231
8,S=C=NCc1ccccc1 [euspeclibcmpd1105],100 (active)
9,NNCc1ccccc1 [euspeclibcmpd1327],0.32
10,CC(=O)c1c(O)cc(C)oc1=O [euspeclibcmpd1006],15.5 (active)
11,CN(C)C1C(=O)C(C(N)=O)C(=O)[C@@]2(O)C(=O)C3C(=O)c4c(O)ccc(Cl)c4[C@@](C)(O)[C@H]3C[C@@H]12 (stereo partly drawn) [euspeclibcmpd61],0.0407
12,NCC(CC(=O)O)c1ccc(Cl)cc1 (stereo not drawn) [euspeclibcmpd593],-0.2
13,CN(C)C1C(=O)C(C(N)=O)C(=O)[C@@]2(O)C(=O)C3C(=O)c4c(O)cccc4[C@@](C)(O)[C@H]3C[C@@H]12 (stereo partly drawn) [euspeclibcmpd288],0.167
14,CC(C)(O)[C@@H]1[C@H]2OC(=O)[C@@H]1[C@]1(O)C[C@H]3O[C@]34C(=O)O[C@H]2[C@]14C [euspeclibcmpd1439],-0.455
15,C=C(C)[C@@H]1[C@H]2OC(=O)[C@@H]1[C@]1(O)C[C@H]3O[C@]34C(=O)O[C@H]2[C@]14C [euspeclibcmpd1351],17.9 (active)
16,CCC(C)C(=O)O[C@@H]1C[C@@]2(C)[C@H](c3ccoc3)OC(=O)CC23OC2(C)OC34[C@H](OC(=O)C(C)C)[C@@]3(O)[C@@H](OC(=O)C5(C)OC5C)[C@@]5(C)C[C@]3(O)[C@@](C)([C@H]5CC(=O)OC)C14O2 (stereo partly drawn) [euspeclibcmpd1627],0.307
17,COc1c2c(cc3c1OCO3)CC[N+](C)=C2 [euspeclibcmpd2418],0.209
18,CNCC(=O)c1ccc(O)c(O)c1 [euspeclibcmpd922],-1.16
19,CCC1(CC)C(=O)NC(=O)NC1=O [euspeclibcmpd2126],0.302
